Compounds with a hit are over-represented: about 0.93% of the library has one in this group of screens.
HIV TAR-Tat: HIV-1 TAR-Tat binding disruption. HIV-1 TAR RNA, Tat peptide displacement FRET; hits give high values. z-score (no concentration beside the values). hit rate 0.6% among 100,000. AID 1259389; active means z-score of 3 or more in at least 2 runs
CDC25B CDK2 inh: human CDC25B-CDK2/CyclinA binding inhibition; P30305+P24941; HTRF CDC25B-CDK2/CyclinA binding, anti-His/anti-Flag; hits give high values; z-score (test concentration not listed); hit rate 0.72% among 94,000; AID 1259370; in the data active means z-score above about 3.2
The depositor's hits bear a star; . = no result shown.

SMILES | HIV TAR-Tat | CDC25B CDK2 inh
Cc1c(CCOC(=O)C2C3CC4CC(C3)CC2C4)sc[n+]1CC(=O)c1ccc(Br)cc1 (stereo unspecified) | . | 9.08*
O=C(CC1(O)C(=O)N(CCc2ccccc2)c2ccc(Br)cc21)c1cccnc1 (stereo unspecified) | -0.53 | -1.18
CC(=O)Oc1cc2c(C(=O)NC3CCS(=O)(=O)C3)c(C)oc2c2ccccc12 (stereo unspecified) | -7.68 | 9.98*
N#CC1=C2SCN(Cc3ccccc3)CN2C(=O)CC1c1cccc2ccccc12 (stereo unspecified) | -0.85 | 0
COc1ccc(N2CCN(CCNc3nc4ccccc4n4c(C)nnc34)CC2)cc1 | 2.5 | -0.81
CC(=O)Nc1cccc(OCc2cc(=O)n3oc(C)cc3n2)c1 | 8.06* | -1.96
O=C(O)CCCC(=O)Nc1cccc(F)c1C(=O)O | . | -2.47
CCOC(=O)c1c(NC(C)=O)c2c3c(sc2n1CC(=O)NCc1ccco1)CCCC3 | 14* | .
Cc1nn2cc(-c3ccccc3)cc2c2c(C)n(Cc3ccccc3)c(C)c12 | 0.12 | -0.81
COc1ccc(C(=O)Cn2c3ccccc3n3nc(-c4ccco4)nc23)cc1OC | 0.31 | -1.21
CCn1c2ccccc2c2cc(CN3CCN(Cc4cccc(OC)c4)CC3)ccc21 | . | 6.68*
CCN1CCN(c2nc(NCCCO)nc3c2cnn3C)CC1 | 1.33 | .
CC1CN(C)C(C)C(/C=C(/C#N)C(N)=S)C1=O (stereo unspecified) | . | 7.89*
O=C(c1noc2ncnc(N3CCOCC3)c12)N1CCN(c2cccc(Cl)c2)CC1 | -1.12 | .
O=c1[nH]nc(-c2ccc(F)cc2)c2c1Nc1nnnn1C2c1cccc(Br)c1 (stereo unspecified) | 1.18 | -1.51
CC(=O)N1c2ccc(S(=O)(=O)NC(C(=O)Nc3nccs3)C(C)C)cc2CC1C (stereo unspecified) | 1.11 | .
COc1ccc(C(=O)Cn2c3ccccc3n3nc(-c4ccco4)nc23)cc1 | 7.1* | -5.39
COc1ccc(S(=O)(=O)c2c(C(=O)c3ccc(C)cc3)cnc3cc4c(cc23)OCCO4)cc1 | 0.27 | 6.65*
CC(C)N1C(=O)C(O)(CC(=O)c2ccccc2)c2ccccc21 (stereo unspecified) | 0.83 | 0.13
Cc1ccc(C)c(Nc2nc3ccccc3n3nnnc23)c1 | -1.81 | -2.8
Cc1c(CCNS(=O)(=O)c2cccs2)sc2nc(-c3ccc(F)cc3)nn12 | 1.45 | .
CN(c1ccccc1)S(C)(=O)=O | 2.09 | -2.05
Cn1c(=O)c2cc(C(=O)NCCCN3CCCC3)sc2c2ccccc21 | -0.48 | 0.42
O=C(Cc1ccc([N+](=O)[O-])cc1)NC1CCCCCCC1 | . | -1.17
COc1ccc2c(c1)sc1nc(C)cc(=O)n12 | 2.35 | .
SMILES | HIV TAR-Tat | CDC25B CDK2 inh
COc1ccc(S(=O)(=O)c2c(C(=O)c3ccc(C)cc3)cnc3cc4c(cc23)OCO4)cc1 | -0.24 | 0.07
Cc1ccccc1C1CC(=O)N2CN(c3ccccc3F)CSC2=C1C#N (stereo unspecified) | -1.21 | 5.11*
CC(C)=CCC/C(C)=C/CC/C(C)=C/CO | 0.89 | .
CCCOC(=O)C(CC)Oc1ccc2c(=O)c(Oc3ccccc3Cl)coc2c1 (stereo unspecified) | 0.6 | 0.38
Cc1ccc2c(c1)N(CCO)/C(=C/c1sc3ccccc3[n+]1C)S2 | -0.61 | -1.5
COc1cccc(C(=O)NC(NC(=S)Nc2ccc(Cl)cc2Cl)C(Cl)(Cl)Cl)c1 (stereo unspecified) | . | 2
COCCNc1cc(N2CCN(c3ccccn3)CC2)c2noc3c2c1C(=O)c1ccccc1-3 | -2.17 | 2.74
CN1c2ccccc2-c2nc(SCC(=O)Nc3cccc(Cl)c3)ncc2S1(=O)=O | 1.09 | .
CCOC(=O)c1cnn(-c2ccc(C(=O)O)cc2)c1N | 1.41 | -0.25
CN1/C(=C\c2cc[n+](C)cc2)Sc2ccccc21 | 7.52* | 0.14
O=C(O)c1c[nH]c2ccc(S(=O)(=O)N3CCC(O)CC3)cc2c1=O | 0.26 | .
COCCCN1CCn2c(nc3cc(NC(=O)NC4CCCCC4)ccc32)C1 | -8.88 | 0.2
CN(CCO)CCNc1cc(N2CCOCC2)c2noc3c2c1C(=O)c1ccccc1-3 | -5.47 | -1.56
CCCCC(=O)Nc1nn2c(-c3ccco3)nnc2s1 | 0.46 | 0.33
O=C1CCN(c2cc(Nc3cccc(F)c3)c3c4c(onc24)-c2ccccc2C3=O)CC1 | 17.2* | 7.78*
COc1cc(OC)cc(C(=O)Nc2noc3ccccc23)c1 | 0.69 | -1.29
COc1ccc2nc(N/C(N)=N/S(=O)(=O)c3ccc(C)cc3)nc(C)c2c1 | . | -1.33
O=c1oc(Cc2ccccc2)nc2scc(-c3ccccc3)c12 | 0.84 | 0
O=c1cc(-c2ccccc2)oc2c(O)c(O)ccc12 | 19* | -2.15
O=c1[nH]c(Nc2ccccc2)cc2ccccc12 | -7.37 | 16.1*
CSCC[C@H](NC(=O)OC(C)(C)C)C(=O)N[C@@H](CC(=O)O)C(=O)NCC(=O)N[C@@H](CS)C(=O)N[C@@H](CCC(=O)O)C(=O)N[C@@H](CC(C)C)C(=O)O | 1.58 | .
Cc1cc(-c2ccccc2)c2c(n1)sc1c(O)cc(=O)[nH]c12 | -1.13 | -1.59
CC1CCC(NC(=O)C2(C)Cn3c(cc4occc43)C(=O)N2C2CCCCC2)CC1 (stereo unspecified) | 5.36* | .
CC1(C)OC(=O)C(=CNc2ccc(F)c(Cl)c2)C(=O)O1 | . | -1.55
Cc1sc2c(c1C)CSC(C(=O)NCCN1CCCC1)=C2 | 6.31* | .
SMILES | HIV TAR-Tat | CDC25B CDK2 inh
COc1ccccc1C1c2c(-c3ccc(F)cc3)n[nH]c(=O)c2Nc2nnnn21 (stereo unspecified) | 0.14 | -0.66
COc1ccc(N2CSC3=C(C#N)C(c4ccc(Cl)cc4)CC(=O)N3C2)cc1OC (stereo unspecified) | 2.36 | 1.5
CSc1cccc(NC(=O)Nc2cn(CC(C)C)c(=O)c3ccccc23)c1 | 0.17 | .
Nc1c(-c2nc(-c3ccc(Cl)cc3)no2)nnn1-c1ccc(Br)cc1 | -0.53 | .
Cc1nnc2c(Nc3ccc(O)cc3)nc3ccccc3n12 | 7.22* | -1.6
O=C(c1cnc2cc(-c3ccccc3)nn2c1)c1cc(Br)ccc1O | -0.18 | -0.74
Cc1ccc(-c2nsc(NC(=O)c3ccco3)n2)s1 | -1.8 | -0.6
COc1ccc(/C(C#N)=C/c2ccc3c(c2)OCO3)cc1 | . | -1.89
O=C1C=C(NCc2ccco2)CC(c2ccccc2)C1 (stereo unspecified) | 0.24 | -1.2
Brc1ccc(-c2cn3c4c(sc3n2)CCCC4)cc1 | 1.28 | -1.25
CCOC(=O)c1nc2ccccc2nc1C | 1.52 | .
COc1cc(C(=O)NC(NC(=S)Nc2cccc3ccccc23)C(Cl)(Cl)Cl)cc(OC)c1OC (stereo unspecified) | . | 5.06*
Cc1cc(NC(=O)Nc2ccc3c(c2)OCCO3)c(C(F)(F)F)o1 | . | -1.01
COCCNc1cc(N2CCN(C3CCCCC3)CC2)c2noc3c2c1C(=O)c1ccccc1-3 | 8.07* | -0.67
O=c1ccc(-c2ccc(S(=O)(=O)Nc3ccc(F)c(Cl)c3)o2)n[nH]1 | 0.46 | .
COc1ccc(-c2cn3c4ccccc4nc3n2CCN2CCOCC2)cc1 | . | -0.03
Cc1cc(=O)oc2cc(O)cc(O)c12 | 1.17 | .
COc1ccccc1N1CSC2=C(C#N)C(c3ccc(Br)cc3)CC(=O)N2C1 (stereo unspecified) | -4.77 | 1.51
O=C(O)c1ccc(Nc2cc(N3CCOCC3)c3noc4c3c2C(=O)c2ccccc2-4)cc1 | 31.5* | 11.3*
COc1ccc(Br)cc1C1CC(=O)N2CN(C3CCCCC3)CSC2=C1C#N (stereo unspecified) | -0.3 | -0.77
Cc1ccc(S(=O)(=O)/N=C2\C=C(n3cnc4ccccc43)C(=O)c3ccccc32)cc1 | . | 17.3*
